# In PubChem BioAssay (EPA / NIEHS):
# Results filed as inconclusive are left out. Active and inactive are the calls of the source. Rule for the calls, unless noted: active = hit-call score of the fitted dose curve at least 0.9, where 1 is the maximum; inconclusive = response in the unintended direction; inactive = score below 0.9.
# Assays:
# [1] = CCTE_Mundy_HCI_hNP1_Pro_ResponderAvgInten: CCTE's Proliferation Assay in human neuroprogenitor cells, Mundy Lab (AID 2284224);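 note: human neural progenitor cells hNP1 derived from WA09 embryonic stem cells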
# How it was run: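 Human neuroprogenitors (hNP1, WA09 lineage) receive test chemical after 40 to 44 hours of attachment. A four-hour BrdU pulse begins twenty hours later, followed by fixation and high content imaging; signal is referenced to DMSO controls.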
# [2] = CCTE_Mundy_HCI_Cortical_NOG_NeuronCount: CCTE's Neurite Outgrowth Assay in rat cortical cells for Neuron Count, Mundy Lab (AID 2284236);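 note: neurons counted by imaging betaIII-tubulin and Hoechst stained cortical cells; cells exposed to compound for about 48 hours before fixation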
# How it was run: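 Read-out: neuron number by high-content imaging of betaIII-tubulin (Alexa Fluor-488) and Hoechst-labelled rat primary cortical cells.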
# [3] = CCTE_Mundy_HCI_hNP1_Casp3_7: CCTE's Caspase-Glo 3/7 Assay in human neuroprogenitor cells for Apoptosis, Mundy Lab (AID 2284240; active = hit-call score of the fitted dose curve at least 0.9, where 1 is the maximum; inactive = score below 0.9)
# How it was run: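 Neuroepithelial-lineage stem cells from WA09 embryonic cells were treated with chemicals after 40–44 h of culture. Twenty-four hours later, caspase-3/7 activation was detected luminescently after a 30 min room-temperature reagent step, with DMSO as baseline.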
# [4] = molecular target: human Vascular Endothelial Growth Factor Receptor 1 (VEGFR1), FLT1 (gene 2321) (UniProt P17948); assay: NVS_ENZ_hVEGFR1: NovaScreen (NVS) Enzymatic Assay for human Vascular Endothelial Growth Factor Receptor 1 (VEGFR1) (AID 2283226)
# Sequence of human Vascular Endothelial Growth Factor Receptor 1 (VEGFR1), FLT1 (gene 2321) (P17948 whole entry, looked up): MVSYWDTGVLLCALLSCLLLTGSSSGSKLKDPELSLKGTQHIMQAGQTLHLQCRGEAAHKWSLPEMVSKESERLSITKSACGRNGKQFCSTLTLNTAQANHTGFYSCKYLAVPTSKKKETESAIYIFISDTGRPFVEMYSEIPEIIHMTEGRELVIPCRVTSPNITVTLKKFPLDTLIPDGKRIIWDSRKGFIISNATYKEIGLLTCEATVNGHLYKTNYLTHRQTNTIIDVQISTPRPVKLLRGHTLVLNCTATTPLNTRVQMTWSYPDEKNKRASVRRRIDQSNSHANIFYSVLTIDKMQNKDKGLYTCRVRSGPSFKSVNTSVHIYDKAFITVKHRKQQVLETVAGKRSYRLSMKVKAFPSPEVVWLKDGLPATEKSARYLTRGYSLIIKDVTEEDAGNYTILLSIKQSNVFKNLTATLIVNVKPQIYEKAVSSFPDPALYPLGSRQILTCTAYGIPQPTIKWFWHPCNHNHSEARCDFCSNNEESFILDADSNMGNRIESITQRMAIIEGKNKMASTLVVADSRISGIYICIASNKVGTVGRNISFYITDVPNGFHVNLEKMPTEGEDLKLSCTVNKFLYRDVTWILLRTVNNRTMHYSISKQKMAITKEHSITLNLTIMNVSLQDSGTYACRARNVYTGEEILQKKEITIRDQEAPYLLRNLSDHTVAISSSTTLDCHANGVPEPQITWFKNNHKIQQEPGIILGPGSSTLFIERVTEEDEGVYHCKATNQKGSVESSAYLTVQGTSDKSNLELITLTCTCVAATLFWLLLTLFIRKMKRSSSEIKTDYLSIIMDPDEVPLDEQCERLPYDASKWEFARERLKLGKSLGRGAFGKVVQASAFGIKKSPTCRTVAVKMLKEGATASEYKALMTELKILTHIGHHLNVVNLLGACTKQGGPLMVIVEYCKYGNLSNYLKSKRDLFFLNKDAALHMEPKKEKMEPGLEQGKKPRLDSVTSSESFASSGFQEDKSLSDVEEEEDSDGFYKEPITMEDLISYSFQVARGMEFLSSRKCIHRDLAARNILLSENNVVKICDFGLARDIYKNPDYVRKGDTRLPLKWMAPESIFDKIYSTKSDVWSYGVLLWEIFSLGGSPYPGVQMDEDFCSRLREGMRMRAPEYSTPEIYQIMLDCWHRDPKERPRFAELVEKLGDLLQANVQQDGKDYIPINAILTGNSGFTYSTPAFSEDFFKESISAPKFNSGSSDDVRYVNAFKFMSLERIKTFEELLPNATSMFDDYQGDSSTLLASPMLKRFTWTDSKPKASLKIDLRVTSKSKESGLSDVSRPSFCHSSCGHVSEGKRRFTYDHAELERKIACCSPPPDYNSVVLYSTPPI
# How it was run: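 Cell-free assay of recombinant human VEGFR1 kinase with substrate, measured 1 h after dosing; fluorescence with electrophoretic mobility-shift separation of substrate and product, referenced to DMSO; primary screen at 25 uM in duplicate, actives then run in concentration series.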
# [5] = STM_H9_NormalizedViability: Cytotoxicity Assessment at 120 hours in the Stemina devTOX quickPredict H9 human embryonic stem cell (hESC)-based Assay (AID 2283784)
# How it was run: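 Pluripotent H9 cells dosed, fresh medium plus compound q24h → cell layer read by CellTiter-Fluor → RFU blank-corrected, normalized to DMSO 0.1% mean. Loss-of-signal fit, DMSO as baseline.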
# [6] = molecular target: rat Gamma-Aminobutyric Acid Type A Receptor BDZ, alpha 6 site (GABARa6), Gabra6 (gene 29708) (UniProt P30191); assay: NVS_LGIC_rGABARa6: NovaScreen (NVS) Ligand-Gated Ion Channel Assay for rat Gamma-Aminobutyric Acid Type A Receptor BDZ, alpha 6 site (GABARa6) (AID 2283339)
# Sequence of rat Gamma-Aminobutyric Acid Type A Receptor BDZ, alpha 6 site (GABARa6), Gabra6 (gene 29708) (P30191 whole entry, looked up): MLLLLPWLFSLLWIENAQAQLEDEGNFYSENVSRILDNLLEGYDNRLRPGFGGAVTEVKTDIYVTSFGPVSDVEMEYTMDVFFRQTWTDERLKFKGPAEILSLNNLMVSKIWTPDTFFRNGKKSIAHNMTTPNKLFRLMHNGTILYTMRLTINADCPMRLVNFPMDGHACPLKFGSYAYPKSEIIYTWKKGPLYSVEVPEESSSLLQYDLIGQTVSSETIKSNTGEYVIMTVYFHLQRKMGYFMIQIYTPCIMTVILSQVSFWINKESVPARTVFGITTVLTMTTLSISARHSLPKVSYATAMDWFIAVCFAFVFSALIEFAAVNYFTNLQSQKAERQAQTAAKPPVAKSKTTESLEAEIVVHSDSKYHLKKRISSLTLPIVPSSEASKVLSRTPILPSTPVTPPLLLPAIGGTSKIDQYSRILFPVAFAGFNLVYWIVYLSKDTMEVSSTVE
# How it was run: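 Rat cerebellar membranes; radioligand binding, filtration and scintillation counting, read 1 h after dosing. Single-concentration duplicate screen at 25 uM, then concentration-response up to 50 uM for actives; loss of signal fitted versus DMSO baseline.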
# [7] = CCTE_Mundy_HCI_Cortical_Synap_Neur_Matur_BPCount: CCTE's Synaptogenesis and Neurite Maturation Assay in rat cortical cells for Branch Point Count, Mundy Lab (AID 2284211; active = hit-call score of the fitted dose curve at least 0.9, where 1 is the maximum; inactive = score below 0.9)
# How it was run: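 Rat primary cortical cultures, AraC added DIV 5; chemicals dosed DIV 7 through DIV 12. Fixed cells stained for MAP2, synaptophysin and Hoechst; neurite branch points counted by automated high-content imaging, fitted relative to DMSO.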
# [8] = CCTE_Mundy_HCI_Cortical_NOG_NeuriteCount: CCTE's Neurite Outgrowth Assay in rat cortical cells for Neurite Count, Mundy Lab (AID 2284212; active = hit-call score of the fitted dose curve at least 0.9, where 1 is the maximum; inactive = score below 0.9;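 note: cells fixed about two days after chemical exposure began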)
# How it was run: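 Neurite number per cell from high-content imaging of betaIII-tubulin immunostaining, with Hoechst nuclear counterstain.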
# [9] = CCTE_Mundy_HCI_Cortical_Synap_Neur_Matur_NeuriteCount: CCTE's Synaptogenesis and Neurite Maturation Assay in rat cortical cells for Neurite Count, Mundy Lab (AID 2284222; active = hit-call score of the fitted dose curve at least 0.9, where 1 is the maximum; inactive = score below 0.9;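 note: exposure from day 7 to day 12 in vitro with readout at day 12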)
# How it was run: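 In this multiplexed morphology readout, rat primary cortical neurons are fixed at DIV 12 following dosing at DIV 7 and stained for MAP2, synaptophysin and nuclei. High-content image analysis yields neurite count.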
# [10] = CCTE_Mundy_HCI_Cortical_NOG_BPCount: CCTE's Neurite Outgrowth Assay in rat cortical cells for Branch Point Count, Mundy Lab (AID 2284237; active = hit-call score of the fitted dose curve at least 0.9, where 1 is the maximum; inactive = score below 0.9)
# How it was run: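 Measured 50.33 h after dosing, this morphology endpoint uses rat primary cortical cultures labelled for betaIII-tubulin. Branch points are quantified by high-content imaging, with DMSO as negative control and baseline.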
# [11] = NVS_IC_rCaBTZCHL: NovaScreen (NVS) Ion Channel Assay for Calcium Channel, Type L, Benzothiazepine Site (CaBTZCHL) (AID 2283337)
# How it was run: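 Scintillation counting of filter-bound radioligand gave the read-out, with reduced binding versus DMSO scored as activity. Membranes came from rat cortex and were read 1.5 h after compound addition. Chemicals were screened first in duplicate at 25 uM.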
# [12] = molecular target: human Thyroid Receptor Alpha (TRa), THRA (gene 7067) (UniProt P10827); assay: NVS_NR_hTRa_Antagonist: NovaScreen (NVS) Nuclear Receptor Binding Assay for human Thyroid Receptor Alpha Antagonism (TRa) (AID 2283362);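 note: activity is loss of signal relative to DMSO baseline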
# Sequence of human Thyroid Receptor Alpha (TRa), THRA (gene 7067) (P10827 whole entry, looked up): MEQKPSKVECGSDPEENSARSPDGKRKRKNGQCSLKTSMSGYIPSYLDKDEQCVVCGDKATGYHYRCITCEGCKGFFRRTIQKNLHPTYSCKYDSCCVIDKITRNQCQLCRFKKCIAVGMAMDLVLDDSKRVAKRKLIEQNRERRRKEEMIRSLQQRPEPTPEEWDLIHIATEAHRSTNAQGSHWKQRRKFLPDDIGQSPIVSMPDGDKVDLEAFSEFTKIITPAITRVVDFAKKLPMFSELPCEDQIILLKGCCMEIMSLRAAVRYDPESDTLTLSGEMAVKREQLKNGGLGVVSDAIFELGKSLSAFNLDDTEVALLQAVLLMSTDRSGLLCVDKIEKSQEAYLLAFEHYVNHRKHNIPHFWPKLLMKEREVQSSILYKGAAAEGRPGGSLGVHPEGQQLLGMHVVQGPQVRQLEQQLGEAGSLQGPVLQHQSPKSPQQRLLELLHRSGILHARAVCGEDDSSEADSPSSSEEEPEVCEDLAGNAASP
# How it was run: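 Cell-free AlphaLISA chemiluminescent binding read 1 h after dosing, antagonist mode; signal loss versus DMSO baseline. Primary screen in duplicate at 25 uM, then concentration series for actives.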
# [13] = read-out: Cyclin D2 (CCND2), CCND2 (gene 894); assay: LTEA_HepaRG_CCND2: Life Technologies and Expression Analysis (LTEA) Assay for Cyclin D2 (CCND2) using HepaRG (AID 2283449; active = hit-call score of the fitted dose curve at least 0.9, where 1 is the maximum; inactive = score below 0.9;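 note: CCND2 transcript measured by TaqMan qRT-PCR and normalised to three housekeeping genes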); conditions: mRNA level, 48 h; actives raise or lower the signal
# How it was run: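 Differentiated human HepaRG cells were exposed for 48 h in serum-free induction medium to eight half-log concentrations topping at 100 uM (0.5% DMSO vehicle). CCND2 mRNA was quantified by TaqMan qRT-PCR, normalised to ACTB, GAPDH and POLR2A, and fitted bidirectionally against DMSO.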
# [14] = read-out: Nuclear factor NF-kappa-B p105 subunit (Homo sapiens) (UniProt P19838); assay: LTEA_HepaRG_NFKB1: Life Technologies and Expression Analysis (LTEA) Assay for Nuclear Factor Kappa B Subunit 1 (NFKB1) using HepaRG (AID 2283521; active = hit-call score of the fitted dose curve at least 0.9, where 1 is the maximum; inactive = score below 0.9;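 note: TaqMan qRT-PCR transcript normalised to ACTB GAPDH and POLR2A housekeeping genes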); conditions: mRNA level, 48 h; actives raise or lower the signal
# How it was run: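 Human HepaRG cells receive eight half-log concentrations, highest 100 uM, for 48 h. NFKB1 expression is then quantified by qRT-PCR and analysed for up- or down-regulation relative to 0.5% DMSO vehicle.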
# [15] = Tanguay_ZF_120hpf_CIRC_legacy: (Legacy) Oregon State University Tanguay Lab 120 Hour Post-fertilization zebrafish Assay for Circulatory Malformation (AID 2283651)
# How it was run: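 Read-out: presence or absence of circulatory malformation at 120 hpf, scored by brightfield microscopy, fitted in the gain-of-signal direction against DMSO baseline. Wild-type 5D larvae were exposed from 6 hpf after enzymatic chorion removal.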
# [16] = molecular target: human Neurokinin, NK2 Receptor, TACR2 (gene 6865) (UniProt P21452); assay: NVS_GPCR_hNK2: NovaScreen (NVS) G Protein-Coupled Receptor Assay for human Neurokinin, NK2 Receptor (AID 2283278);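 note: actives reduce bound radioligand signal relative to DMSO baseline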
# Sequence of human Neurokinin, NK2 Receptor, TACR2 (gene 6865) (P21452 whole entry, looked up): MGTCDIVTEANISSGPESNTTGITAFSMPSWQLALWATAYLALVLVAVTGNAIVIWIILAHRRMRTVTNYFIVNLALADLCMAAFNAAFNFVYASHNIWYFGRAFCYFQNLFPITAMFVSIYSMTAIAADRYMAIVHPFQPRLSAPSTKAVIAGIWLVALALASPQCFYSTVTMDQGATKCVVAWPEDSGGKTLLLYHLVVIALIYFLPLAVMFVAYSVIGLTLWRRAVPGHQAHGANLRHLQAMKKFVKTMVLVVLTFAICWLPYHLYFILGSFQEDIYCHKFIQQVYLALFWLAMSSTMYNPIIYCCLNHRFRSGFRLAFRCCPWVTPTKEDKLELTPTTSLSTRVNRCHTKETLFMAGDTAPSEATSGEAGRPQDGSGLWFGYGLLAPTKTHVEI
# How it was run: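 Test chemicals displace a radioligand from receptor prepared from CHO cells in a cell-free format, read after 4 hours by scintillation counting on filters. Screening starts at 25 uM in duplicate, and active chemicals then go to concentration series.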
# [17] = molecular target: human Opioid Receptor Mu (Opiate Mu), OPRM1 (gene 4988) (UniProt P35372); assay: NVS_GPCR_hOpiate_mu: NovaScreen (NVS) G Protein-Coupled Receptor Assay for human Opioid Receptor Mu (Opiate Mu) (AID 2283290);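 note: hits lower bound tracer signal versus DMSO meaning displacement of the ligand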
# Sequence of human Opioid Receptor Mu (Opiate Mu), OPRM1 (gene 4988) (P35372 whole entry, looked up): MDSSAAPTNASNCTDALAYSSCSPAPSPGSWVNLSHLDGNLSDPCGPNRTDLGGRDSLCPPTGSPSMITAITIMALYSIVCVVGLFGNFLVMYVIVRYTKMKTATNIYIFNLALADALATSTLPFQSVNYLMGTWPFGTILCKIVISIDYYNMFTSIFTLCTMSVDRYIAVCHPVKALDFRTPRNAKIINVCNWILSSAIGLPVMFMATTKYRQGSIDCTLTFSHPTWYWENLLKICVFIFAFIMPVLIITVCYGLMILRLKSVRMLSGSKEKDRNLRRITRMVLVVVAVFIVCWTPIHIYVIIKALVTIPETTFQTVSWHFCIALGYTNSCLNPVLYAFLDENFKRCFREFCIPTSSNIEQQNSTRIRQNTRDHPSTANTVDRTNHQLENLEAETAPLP
# How it was run: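 Here, radioligand binding to CHO-extracted receptor was measured after 2.5 h using filter-based scintillation detection. Initial single-concentration screening used 25 uM in duplicate with plate controls; confirmed actives went to concentration-response testing.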
# Sequence of Nuclear factor NF-kappa-B p105 subunit (Homo sapiens) (P19838 whole entry, looked up): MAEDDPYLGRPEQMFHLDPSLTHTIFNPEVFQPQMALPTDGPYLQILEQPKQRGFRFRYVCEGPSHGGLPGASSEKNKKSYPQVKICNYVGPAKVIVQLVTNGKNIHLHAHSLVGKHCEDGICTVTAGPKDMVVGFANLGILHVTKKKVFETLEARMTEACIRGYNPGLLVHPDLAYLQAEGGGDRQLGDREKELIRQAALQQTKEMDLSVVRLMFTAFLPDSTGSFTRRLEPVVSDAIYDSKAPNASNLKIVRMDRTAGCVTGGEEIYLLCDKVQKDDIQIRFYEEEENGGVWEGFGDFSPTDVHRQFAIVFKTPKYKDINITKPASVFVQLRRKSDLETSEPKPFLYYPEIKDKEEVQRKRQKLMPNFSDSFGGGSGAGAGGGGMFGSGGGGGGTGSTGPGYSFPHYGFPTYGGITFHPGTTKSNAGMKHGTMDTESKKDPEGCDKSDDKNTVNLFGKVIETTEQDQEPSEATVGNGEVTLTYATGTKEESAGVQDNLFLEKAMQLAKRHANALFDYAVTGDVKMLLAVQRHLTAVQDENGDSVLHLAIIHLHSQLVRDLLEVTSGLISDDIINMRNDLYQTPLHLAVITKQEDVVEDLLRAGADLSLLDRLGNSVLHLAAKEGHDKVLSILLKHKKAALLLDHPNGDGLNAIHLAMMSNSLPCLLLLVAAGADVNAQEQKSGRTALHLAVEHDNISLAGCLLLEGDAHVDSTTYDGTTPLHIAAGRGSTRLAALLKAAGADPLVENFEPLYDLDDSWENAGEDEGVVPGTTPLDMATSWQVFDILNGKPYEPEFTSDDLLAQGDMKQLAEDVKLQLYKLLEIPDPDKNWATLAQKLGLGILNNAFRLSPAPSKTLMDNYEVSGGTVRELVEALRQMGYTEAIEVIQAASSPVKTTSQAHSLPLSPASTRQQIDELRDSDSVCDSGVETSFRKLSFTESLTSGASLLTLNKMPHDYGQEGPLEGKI
smiles,measurement,setting,value
CC1(C)[C@H](C(=O)O[C@H](C#N)c2cccc(Oc3ccccc3)c2)[C@@H]1C=C(Br)Br,outcome,[1],inactive
same,outcome,[2],inactive
same,outcome,[3],inactive
O=c1c2ccccc2c(=O)c2c1cc(Cl)c1[nH]c3c([nH]c12)c(Cl)cc1c(=O)c2ccccc2c(=O)c13,AC50,[4],0.732 µM (active)
same,outcome,[5],inactive
C[C@]12CC[C@H](O)C[C@H]1CC[C@@H]1[C@@H]2C[C@@H](O)[C@]2(C)[C@@H](C3=CC(=O)OC3)CC[C@]12O,outcome,[6],inactive
CNC(=N[N+](=O)[O-])NCC1CCOC1 (centres undefined),outcome,[7],inactive
same,outcome,[8],inactive
same,outcome,[9],inactive
same,outcome,[1],inactive
same,outcome,[10],inactive
same,outcome,[3],inactive
O=C(O)CCCc1ccc(N(CCCl)CCCl)cc1,outcome,[11],inactive
O=C(CCl)c1ccccc1,outcome,[12],inactive
same,outcome,[13],inactive
same,outcome,[14],inactive
same,outcome,[15],inactive
O=C1C(Cl)=C(Cl)C(=O)C(Cl)=C1Cl,AC50,[16],1.07 µM (active)
same,AC50,[17],4.48 µM (active)
